This passage reports PBM binding z-score results from the supplement of paper PMC6555819.

Holding throughout (experiment): PBM binding z-score (relative to random genomic background probes); higher = stronger binding; sequences stand for … in GC…GCGATTGACAGCGTAGAATGAAGG
The test system of assay [1] is FXR:RXRa (NR concentration 270 nM, RXRa partner concentration 90 nM). Summed up: (§1)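 The probes on custom Agilent 4×180K protein-binding microarrays were double-stranded, with 34-nt variable regions bearing direct-repeat seeds, single-nucleotide variants, half-site ablations and random human genomic background sequences. Incubation lasted 1 h with ligand-free nuclear receptor dimers in PBS pH 7.4, 2% milk, 0.02% Triton X-100, 1 mM DTT, 0.2 mg/mL BSA and 0.4 mg/ml salmon testes DNA. Antibodies against each partner (one per run) detected bound dimers, and fluorescence scans were regression-normalized. Binding z-scores take the random background probes as reference.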

Assay [2] deals with LXRa:RXRa (NR concentration 270 nM, RXRa partner concentration 90 nM). Summed up:
as §1

Assay [3] has as its system LXRa homodimer (NR concentration 270 nM). Summed up:
as §1

For assay [4], the system named is LXRb:RXRa (NR concentration 270 nM, RXRa partner concentration 90 nM). In short, it runs like this: as §1
The subject of assay [5] is LXRb homodimer (NR concentration 270 nM). In short, it runs like this:
as §1

For assay [6], the system named is PPARa:RXRa (NR concentration 270 nM, RXRa partner concentration 90 nM). Summed up:
as §1

The test system of assay [7] is PPARg:RXRa (NR concentration 180 nM, RXRa partner concentration 90 nM). In short, it runs like this: as §1
The subject of assay [8] is PPARg:RXRa 270nM:90nM, anti-RXR (NR concentration 270 nM, RXRa partner concentration 90 nM). In short, it runs like this:
as §1

Assay [9] has as its system PPARg:RXRa 30nM:10nM, anti-RXR (NR concentration 30 nM, RXRa partner concentration 10 nM). Summed up: as §1
The test system of assay [10] is PPARg:RXRa 90nM:30nM, anti-RXR (NR concentration 90 nM, RXRa partner concentration 30 nM). Summed up:
as §1

In assay [11] the test system is PPARg:RXRa DBDmut IVT, anti-RXR (DBD mutation: RXRa K156A/R161A, NR concentration 270 nM, RXRa partner concentration 90 nM). In short, it runs like this:
as §1

Assay [12] relates to PPARg:RXRa IVT, anti-PPARg (NR concentration 270 nM, RXRa partner concentration 90 nM). Summed up: as §1
In assay [13] the test system is PPARg DBDmut:RXRa IVT, anti-PPARg (DBD mutation: PPARg1 K132A/R137A, NR concentration 270 nM, RXRa partner concentration 90 nM). Summed up:
as §1

For assay [14], the system named is PPARg DBDmut IVT, anti-PPARg (DBD mutation: PPARg1 K132A/R137A, NR concentration 270 nM). Summed up: as §1
The subject of assay [15] is PPARg homodimer (NR concentration 180 nM). In short, it runs like this:
as §1

The test system of assay [16] is PXR:RXRa (NR concentration 270 nM, RXRa partner concentration 90 nM). In short, it runs like this:
as §1

The test system of assay [17] is PXR homodimer (NR concentration 270 nM). In short, it runs like this:
as §1

Assay [18] relates to RARa:RXR (NR concentration 270 nM, RXRa partner concentration 90 nM). In short, it runs like this: as §1
The subject of assay [19] is RARa homodimer (NR concentration 270 nM). In short, it runs like this:
as §1

The subject of assay [20] is RARb:RXRa (NR concentration 270 nM, RXRa partner concentration 90 nM). Summed up: as §1

Take GCTGCTAGGTCAGGTTGGTCAGGTAACGGGTACG: the PBM binding z-score in assay [1] was 1.37; in assay [2], 0.789; in [3] it was -0.109; in assay [4], 0.63; in assay [5], 0.124; in assay [6] it was 1.5. Also, the PBM binding z-score in assay [7] was 0.626; in assay [8], 0.972; in assay [9] it was -0.553; in assay [10], 0.573; in assay [11], 2.86; in assay [12], 2.24. Also, the PBM binding z-score was -0.63 in assay [13]; -0.722 in assay [14]; 0.641 in assay [15]; 0.475 in assay [16]; -0.529 in assay [17]; 0.834 in assay [18]. The PBM binding z-score in [19] is -0.052; in assay [20] it was 3.15.

Turning to CAAACTAGGTGAAGGTCAAAGTCGGTTTGTGCCA, the PBM binding z-score is 4.11 in [1]; 4.11 in assay [2]; 2.31 in assay [3]; 3.48 in [4]; 0.412 in assay [5]; 5.38 in assay [6]. Besides, the PBM binding z-score in assay [7] is 7.65; in assay [8], 6.92; in assay [9], 5.05; in [10], 6.44; in [11] it was 8.04; in assay [12], 8.04. In addition, the PBM binding z-score in assay [13] is 2.16; in assay [14], 0.309; in assay [15], 2.76; in assay [16], 3.95; in assay [17] it was 0.968; in assay [18], 4.27. For the same sequence, the PBM binding z-score in [19] was 0.0969; in assay [20], 3.87.

On to GCAGACAGGTGAACCGCAGGTAACTCAGGGTGGC, for which the PBM binding z-score in assay [1] was 0.339; in [2], 0.437; in [3], -0.44; in [4] it was 0.125; in assay [5], -1.15; in [6] it was 1.77. Further, the PBM binding z-score in [7] is 0.554; in assay [8], 0.309; in [9], -0.52; in [10], 0.0575; in assay [11], 0.713; in [12], 0.87. Besides, the PBM binding z-score in assay [13] is -0.564; in [14] it was -0.733; in assay [15], -0.518; in assay [16], 0.615; in assay [17], -0.535; in assay [18] it was 1.09. For the same sequence, the PBM binding z-score in assay [19] is -0.768; in assay [20] it was 0.901.

Take GATACAGGGTCAGCGAGAGGCCAGAGTATGGAAA: the PBM binding z-score in [1] was 5.07; in [2], 3.15; in [3] it was -0.446; in assay [4], 2.63; in assay [5], -1.12; in [6], 5.05. Moreover, the PBM binding z-score turned out to be 4.14 in assay [7]; 3.78 in [8]; 1.07 in assay [9]; 2.38 in assay [10]; 1.16 in assay [11]; 2.78 in assay [12]. Further, the PBM binding z-score in assay [13] was -0.0146; in assay [14] it was -0.645; in [15] it was 2.81; in assay [16], 3.7; in [17] it was 0.293; in assay [18] it was 4.49. In addition, the results for the PBM binding z-score in [19] and in assay [20] were 0.19 and 4.26, respectively.

For the sequence TCTCTTAGTTGATTAGGGCAACCGAAACAGCGGA, the PBM binding z-score in assay [1] was 0.698; in assay [2] it was 0.799; in assay [3] it was 0.13; in assay [4], 0.868; in [5], 1.26; in assay [6] it was 1.22. The PBM binding z-score came out at 0.00699 in assay [7]; 2.24 in [8]; 3.88 in assay [9]; 3.1 in [10]; 2.63 in [11]; 1.67 in assay [12]. For the same sequence, the PBM binding z-score in [13] is 0.796; in [14], 1.17; in [15], 1.28; in [16], 0.757; in assay [17] it was 0.477; in [18] it was 0.892. Further, the PBM binding z-score in assay [19] was determined as 0.846; in assay [20], 1.51.

For GCTCGCAGGCCATTTGGGTCACTCAATGACGGGC, the PBM binding z-score in assay [1] was 0.079; in assay [2], 0.0243; in [3], -0.668; in assay [4], 0.0952; in assay [5] it was -1.06; in assay [6], 1.29. In addition, the PBM binding z-score in [7] is 0.381; in [8], 0.415; in assay [9], -0.625; in assay [10], -0.441; in [11], 1.09; in assay [12] it was 1.56. The PBM binding z-score in assay [13] was -1.82; in assay [14], -1.26; in [15], 0.213; in assay [16] it was 0.621; in assay [17] it was 0.71; in assay [18] it was 0.492. Further, the PBM binding z-score was -0.566 in assay [19] and 1.72 in assay [20].

For the sequence AGTCAAAATTCAGGACGAGGTAACGTAAAGCACG, the PBM binding z-score was 0.194 in assay [1]; -0.186 in [2]; 0.224 in assay [3]; -0.188 in assay [4]; -0.336 in [5]; 0.0316 in assay [6]. Further, the PBM binding z-score in assay [7] was 0.944; in assay [8] it was 0.294; in assay [9], 0.281; in assay [10] it was 0.217; in assay [11] it was -0.124; in [12], 0.504. The PBM binding z-score in assay [13] is 0.875; in assay [14], 0.0968; in assay [15], 0.59; in [16], -0.0686; in assay [17] it was 0.0838; in assay [18] it was 0.591. Besides, the PBM binding z-score in [19] was determined as 0.657; in assay [20], 0.118.
